Measurements from PubChem BioAssay (EPA / NIEHS).
Inconclusive results are not listed. Activity calls are given as the source filed them. Rule for the calls, unless noted: active = hit-call score of the fitted dose curve at least 0.9, where 1 is the maximum; inactive = score below 0.9.

What was measured:
[1] = BSK_3C_TissueFactor: BioMAP Diversity Plus: 3C Assay for Tissue Factor Biomarker Activity (AID 2282997); settings: BioMAP 3C HUVEC, tissue factor biomarker readout; actives raise or lower the signal
Procedure, shortened: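 After a 24 h chemical exposure of primary human umbilical vein endothelial cells, Tissue Factor levels were quantified by ELISA.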

[2] = BSK_3C_VCAM1: BioMAP Diversity Plus: 3C Assay for Vascular cell adhesion molecule 1 (VCAM1) Biomarker Activity (AID 2282999); settings: BioMAP 3C HUVEC, VCAM1 ELISA, cytokine-stimulated; actives raise or lower the signal
Procedure, shortened: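 Vascular primary endothelium (human umbilical vein) was exposed to chemicals and assayed 24 h later. VCAM-1 levels came from ELISA, with DMSO serving as baseline for bidirectional fitting.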

[3] = BSK_3C_Proliferation: Cell Proliferation Assessment in the BioMAP Diversity Plus: 3C Assay (AID 2283006); settings: primary human endothelial cells (HUVEC);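 for AC50: potency may reflect either rise or fall in cell number versus DMSO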
Procedure, shortened: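 HUVEC, sub-confluent; 48 h chemical exposure; 10% TCA fix, 0.1% SRB stain, A560 total protein. Gain or loss of signal fitted both directions vs DMSO control.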

[4] = read-out: E-selectin (Homo sapiens) (UniProt P16581); assay: BSK_3C_Eselectin: BioMAP Diversity Plus: 3C Assay for Eselectin Biomarker Activity (AID 2283015); settings: primary human endothelial cells (HUVEC); actives raise or lower the signal;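 note: cell surface E-selectin protein quantified by ELISA 24 h after dosing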
Procedure, shortened: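 ELISA read-out of E-selectin on endothelial monolayers after 24 h chemical treatment. Human umbilical vein primary cells served as the system, with DMSO defining baseline activity for bidirectional fitting.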

[5] = read-out: Interleukin-1 alpha (IL1a), IL1A (gene 3552); assay: BSK_BE3C_IL1a: BioMAP Diversity Plus: BE3C Assay for Interleukin-1 alpha (IL1a) Biomarker Activity (AID 2283016); settings: primary human bronchial epithelial cells; actives raise or lower the signal
Procedure, shortened: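 ELISA read-out of IL-1a from human lung bronchial epithelial primary cells, 24 h post-dose. Gain or loss of signal fitted relative to DMSO negative control.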

[6] = read-out: Monocyte Chemoattractant Protein-1 (MCP1), CCL2 (gene 6347); assay: BSK_3C_MCP1: BioMAP Diversity Plus: 3C Assay for Monocyte Chemoattractant Protein-1 (MCP1) Biomarker Activity (AID 2283017); settings: primary human endothelial cells (HUVEC); actives raise or lower the signal
Procedure, shortened: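 ELISA read-out of MCP-1 from human umbilical vein endothelial cell cultures harvested 24 h post-dosing. Gain or loss of signal was fitted relative to DMSO.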

[7] = read-out: Interleukin-8 (IL8), CXCL8 (gene 3576); assay: BSK_3C_IL8: BioMAP Diversity Plus: 3C Assay for Interleukin-8 (IL8) Biomarker Activity (AID 2283020); settings: primary human endothelial cells (HUVEC); actives raise or lower the signal
Procedure, shortened: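 HUVEC, 3C stimulation; 24 h compound exposure; IL-8 read by ELISA; gain or loss of signal fitted relative to DMSO control.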

[8] = BSK_3C_SRB: Viability Assessment in the BioMAP Diversity Plus: 3C Assay (AID 2283023); settings: primary human endothelial cells (HUVEC);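 note: fitted both ways against DMSO so a hit may be signal rise or drop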
Procedure, shortened: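 Absorbance at 560 nm of sulforhodamine B-stained (0.1%) total protein served as a cytotoxicity readout in human umbilical vein endothelial cells, 24 h after chemical treatment. Signal was fitted bidirectionally relative to DMSO.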

[9] = read-out: Matrix Metallopeptidase 1 (MMP1), MMP1 (gene 4312); assay: BSK_BE3C_MMP1: BioMAP Diversity Plus: BE3C Assay for Matrix Metallopeptidase 1 (MMP1) Biomarker Activity (AID 2283024); settings: primary human bronchial epithelial cells; actives raise or lower the signal
Procedure, shortened: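 ELISA read-out of MMP1 in human lung bronchial epithelial primary cultures, 24 h post-dose; bidirectional curve fit vs DMSO baseline, gain or loss of signal scored.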

[10] = read-out: Pselectin, SELP (gene 6403); assay: BSK_4H_Pselectin: BioMAP Diversity Plus: 4H Assay for Pselectin Biomarker Activity (AID 2283026); settings: primary human endothelial cells (HUVEC); actives raise or lower the signal
Procedure, shortened: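 HUVEC, 24 h chemical exposure; P-selectin read by ELISA. Bidirectional curve fit vs DMSO baseline; gain or loss of signal scored.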

[11] = BSK_4H_SRB: Viability Assessment in the BioMAP Diversity Plus: 4H Assay (AID 2283027); settings: primary human endothelial cells (HUVEC);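 note: cells exposed to compound for 24 h before staining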;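 for AC50: curves fitted both ways versus DMSO so AC50 may be loss or gain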
Procedure, shortened: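 Cytotoxicity readout: sulforhodamine B (0.1%) staining of total protein after 10% TCA fixation, measured at 560 nm in human umbilical vein endothelium at 24 h. DMSO set the baseline; fitting was bidirectional.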

[12] = read-out: Collagen III, COL3A1 (gene 1281); assay: BSK_hDFCGF_CollagenIII: BioMAP Diversity Plus: hDFCGF Assay for Collagen III Biomarker Activity (AID 2283056); settings: primary human foreskin fibroblasts; actives raise or lower the signal
Procedure, shortened: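 ELISA read-out of collagen III from human skin fibroblast cultures sampled 24 h post-dosing. Values were derived by bidirectional fitting relative to the DMSO vehicle control.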

[13] = read-out: Macrophage colony-stimulating factor (MCSF), CSF1 (gene 1435); assay: BSK_hDFCGF_MCSF: BioMAP Diversity Plus: hDFCGF Assay for Macrophage colony-stimulating factor (MCSF) Biomarker Activity (AID 2283060); settings: primary human foreskin fibroblasts; actives raise or lower the signal
Procedure, shortened: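 Primary human foreskin fibroblasts dosed with chemical; 24 h later, M-CSF quantified by ELISA; curves fitted in both directions vs DMSO negative control.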

[14] = read-out: Interleukin-1 alpha (IL1a), IL1A (gene 3552); assay: BSK_KF3CT_IL1a: BioMAP Diversity Plus: KF3CT Assay for Interleukin-1 alpha (IL1a) Biomarker Activity (AID 2283070); settings: primary human keratinocytes with fibroblasts; actives raise or lower the signal
Procedure, shortened: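 Readout is IL-1a level by ELISA, compared bidirectionally with DMSO as baseline. Cells: human keratinocytes co-cultured with foreskin fibroblasts, harvested 24 h post-dose.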

[15] = read-out: Matrix Metallopeptidase 9 (MMP9), MMP9 (gene 4318); assay: BSK_KF3CT_MMP9: BioMAP Diversity Plus: KF3CT Assay for Matrix Metallopeptidase 9 (MMP9) Biomarker Activity (AID 2283074); settings: primary human keratinocytes with fibroblasts; actives raise or lower the signal
Procedure, shortened: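 Values come from bidirectional fitting relative to DMSO of MMP-9 levels, which were measured by ELISA. Measurements were taken 24 h after chemical dosing of a keratinocyte and foreskin fibroblast co-culture.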

[16] = read-out: Interleukin-1 alpha (IL1a), IL1A (gene 3552); assay: BSK_LPS_IL1a: BioMAP Diversity Plus: LPS Assay for Interleukin-1 alpha (IL1a) Biomarker Activity (AID 2283080); settings: primary human HUVEC with PBMC; actives raise or lower the signal
Procedure, shortened: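 ELISA read-out of IL-1 alpha from a human primary vascular co-culture (endothelium plus PBMC) under LPS, sampled 24 hours post-dosing. Activity was fitted in both directions relative to DMSO controls.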

[17] = BSK_LPS_PGE2: BioMAP Diversity Plus: LPS Assay for Prostaglandin E2 (PGE2) Biomarker Activity (AID 2283082); settings: primary human HUVEC with PBMC; actives raise or lower the signal;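 for AC50: secreted prostaglandin E2 measured by ELISA in LPS-stimulated co-culture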
Procedure, shortened: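 ELISA read-out of PGE2 from human umbilical vein endothelial cells co-cultured with peripheral blood mononuclear cells under LPS, 24 h post-dose. Gain or loss of signal scored relative to DMSO baseline.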

[18] = read-out: Tumor necrosis factor (Homo sapiens) (UniProt P01375); assay: BSK_LPS_TNFa: BioMAP Diversity Plus: LPS Assay for Tumour Necrosis Factor alpha (TNFa) Biomarker Activity (AID 2283085); settings: primary human HUVEC with PBMC; actives raise or lower the signal
Procedure, shortened: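 HUVEC/PBMC co-culture, LPS-stimulated; 24 h post-dose; TNFa by ELISA; gain or loss of signal fitted bidirectionally vs DMSO baseline.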

[19] = BSK_SAg_PBMCCytotoxicity: PBMC Cytotoxicity Assessment in the BioMAP Diversity Plus: SAg Assay (AID 2283093); settings: primary human HUVEC with PBMC;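 note: PBMC viability measured as Alamar Blue reduction fluorescence at 546/580 nm; fitted both ways against DMSO so a hit may be loss or gain of signal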
Procedure, shortened: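 Alamar Blue reduction (6 h, 546/580 nm) reports PBMC cytotoxicity after 90 h superantigen activation (SEB, TSST-1; 20 ng/mL final each) with 1 h compound pre-treatment. Gain or loss of signal fitted versus DMSO.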

[20] = target: Estrogen receptor beta (Homo sapiens) (UniProt Q92731); assay: OT_ER_ERbERb_0480: Odyssey Thera (OT) 8-hour HEK293T Protein-Complementation Assay for Estrogen Receptor-beta/-beta Homodimer (AID 2283357; active = hit-call score of the fitted dose curve at least 0.9, where 1 is the maximum;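 note: active means signal gain over DMSO baseline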)
Procedure, shortened: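 Fluorescence gain from complemented reporter fragments on ER-beta LBD homodimer in HEK293T was quantified against DMSO controls after 8 h treatment, fixation in 4% formaldehyde and Draq5 staining.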

Measured: AC50

E-selectin (Homo sapiens), sequence (P16581 whole entry, looked up): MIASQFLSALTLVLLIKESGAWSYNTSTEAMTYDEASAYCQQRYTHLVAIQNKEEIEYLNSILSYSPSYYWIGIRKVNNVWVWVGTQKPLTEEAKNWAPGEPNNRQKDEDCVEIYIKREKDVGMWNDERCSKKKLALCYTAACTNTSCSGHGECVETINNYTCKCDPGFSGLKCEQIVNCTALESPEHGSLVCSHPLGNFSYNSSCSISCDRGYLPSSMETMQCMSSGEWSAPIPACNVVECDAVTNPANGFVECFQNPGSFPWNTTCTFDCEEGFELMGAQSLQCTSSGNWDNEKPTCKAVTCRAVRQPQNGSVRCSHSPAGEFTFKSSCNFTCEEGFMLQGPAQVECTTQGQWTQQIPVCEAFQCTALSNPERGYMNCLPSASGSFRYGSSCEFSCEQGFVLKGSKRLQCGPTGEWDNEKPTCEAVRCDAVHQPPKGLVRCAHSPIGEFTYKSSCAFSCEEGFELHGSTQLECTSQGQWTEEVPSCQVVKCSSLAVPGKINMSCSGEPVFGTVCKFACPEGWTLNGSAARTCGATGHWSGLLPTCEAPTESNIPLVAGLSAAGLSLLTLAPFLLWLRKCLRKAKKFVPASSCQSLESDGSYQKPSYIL
Estrogen receptor beta (Homo sapiens), sequence (Q92731 whole entry, looked up, the tested form may be a part): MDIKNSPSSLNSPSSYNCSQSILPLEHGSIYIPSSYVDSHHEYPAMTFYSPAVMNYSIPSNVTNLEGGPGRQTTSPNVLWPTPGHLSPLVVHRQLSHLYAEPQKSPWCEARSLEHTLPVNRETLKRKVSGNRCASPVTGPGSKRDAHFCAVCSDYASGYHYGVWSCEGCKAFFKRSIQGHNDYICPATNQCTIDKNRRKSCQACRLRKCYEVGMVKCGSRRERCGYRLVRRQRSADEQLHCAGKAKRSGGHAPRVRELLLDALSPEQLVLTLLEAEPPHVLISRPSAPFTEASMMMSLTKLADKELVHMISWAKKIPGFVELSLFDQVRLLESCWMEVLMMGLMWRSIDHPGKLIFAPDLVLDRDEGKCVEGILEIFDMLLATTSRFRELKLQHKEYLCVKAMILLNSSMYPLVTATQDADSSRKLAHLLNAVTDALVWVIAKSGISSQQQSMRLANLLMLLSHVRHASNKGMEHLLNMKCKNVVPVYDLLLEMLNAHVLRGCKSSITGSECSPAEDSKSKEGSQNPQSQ
Tumor necrosis factor (Homo sapiens), sequence (P01375 whole entry, looked up): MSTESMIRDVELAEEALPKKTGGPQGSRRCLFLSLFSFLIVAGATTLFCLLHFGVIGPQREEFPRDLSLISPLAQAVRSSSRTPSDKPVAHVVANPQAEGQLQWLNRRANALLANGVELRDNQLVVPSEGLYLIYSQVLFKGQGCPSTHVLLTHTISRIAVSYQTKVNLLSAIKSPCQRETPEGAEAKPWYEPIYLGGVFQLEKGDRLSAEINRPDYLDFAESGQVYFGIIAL

COc1ccc(CO)cc1
not listed: [20]
inactive: all other assays above

CCC(=O)c1ccc(Cl)cc1
inactive: [20]

CNC(=N[N+](=O)[O-])NCC1CCOC1 (stereo not drawn)
inactive: [20]

Oc1cc(Cl)ccc1Cl
not listed: [20]
inactive: all other assays above

O=c1[nH]c(Cl)c(Cl)cc1Cl
not listed: [20]
inactive: all other assays above

CC(C)c1ccc(O)cc1
active: [20] 57.9 µM

Nc1ccc(Cl)c(Cl)c1
inactive: [20]

CC(=O)/C=C/c1ccccc1
active: [2] 20 µM | [3] 23.2 µM | [16] 20 µM
not listed: [20]
inactive: all other assays above

C=CC(=O)OCC(CC)CCCC (stereo not drawn)
active: [1] 28.9 µM | [2] 20 µM | [3] 27.6 µM | [6] 20 µM | [7] 20 µM | [12] 20 µM | [13] 20 µM | [14] 6.47 µM
inactive: all other assays above

Clc1ccc(-c2ccccc2)cc1
active: [8] 30.9 µM | [10] 28.2 µM | [11] 35.3 µM | [17] 17.2 µM
not listed: [20]
inactive: all other assays above

CC(C)COP(=O)(OCC(C)C)OCC(C)C
not listed: [20]
inactive: all other assays above

Cc1cc(C)c(C2=C(OC(=O)CC(C)(C)C)C3(CCCC3)OC2=O)c(C)c1
inactive: [20]

O=[N+]([O-])O
not listed: [20]
inactive: all other assays above
